Laboratory results: PubChem BioAssay (NCATS)
Results filed as inconclusive are left out. The source made the active and inactive calls. Unless noted, the call rests on the fitted dose curve; in most records, active means well fitted curve in the direction sought with a large enough effect; inconclusive means small, poorly fitted or top-dose-only effect, or another doubt; inactive means no such curve, though single readings can be large; an effect the other way counts as inactive or inconclusive.

How the values were obtained:
[1] = AP1 Signaling Pathway (AID 357; active means well fitted curve in either direction with a large enough effect, not every such curve was filed as active;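 further: ME-180 reporter cells stimulated with EGF at its EC50 level; on the % scale 0 is the no-effect control and ±100 the full control effect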); conditions: ME-180 AP-1-bla reporter, EGF-induced, beta-lactamase ratio, 5 h; at 7.69 µM (top of the series) unless noted
Summary of the method: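 Titration-series screen for positive or negative modulators of EC50 EGF-induced signaling in ME-180 cells carrying an AP-1-driven beta-lactamase reporter. After 5 hours at 37 degrees Celsius, CCF4 460nm/530nm emission ratio gave %Activity; AC50 values derived.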

[2] = target: Cytochrome P450 1A2 (Homo sapiens) (UniProt P05177); test: p450-cyp1a2 (AID 410; calls by dose curve;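 further: -100% = full effect of reference inhibitor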)
Summary of the method: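 O-Demethylation of luciferin 6' methyl ether by human CYP1A2 is monitored as luciferase luminescence. Substrate sits at Km (100uM); enzyme is 20nM. Values are scaled to 57 uM furafylline as maximal inhibition.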

[3] = Stat Signaling Pathway (AID 446; active means well fitted curve in either direction with a large enough effect, not every such curve was filed as active;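 further: ME-180 cervical cancer cells given 40 pM IL-6 alongside compound; SIE-controlled beta-lactamase reporter measured as 460/530 nm FRET emission ratio; on the % scale 0 is the no-effect control and ±100 the full control effect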)
Summary of the method: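 Normalization used AC90 stimulation (300 pM IL-6) and AC90 inhibition (125 nM pan-JAK inhibitor at 40 pM IL-6). The underlying signal is SIE-driven beta-lactamase in ME-180 cells after 5 h IL-6 exposure with compound.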

[4] = target: Glucocorticoid receptor (Homo sapiens) (UniProt P04150); test: GR-GFP Redistribution (AID 450;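 active means compounds whose dose series gives a full or clear partial fitted curve of increased nuclear translocation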; further: potency means the concentration at half of the fitted maximal effect); conditions: U2OS GR-GFP nuclear translocation, laser cytometry, 2 h
[5] = target: Glucocorticoid receptor (Homo sapiens) (UniProt P04150); test: GR-EFC Redistribution (AID 451; calls by dose curve; further: potency means the concentration at half of the fitted maximal effect); conditions: CHO-K1 GR-EFC translocation, beta-gal luminescence, 2 h
Summary of the method: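 Translocation of GR-ED fusion to nuclear EA restores b-gal, read by luminescence after 1 h room-temperature detection. Engineered CHO-K1 biosensor cells, 1,000/well, exposed 2 h at 37 C to titrations up to 46 uM final.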

[6] = target: Mitogen-activated protein kinase 10 (Mus musculus) (UniProt Q61831); test: JNK3 AlphaScreen Assay (AID 530; active means well fitted curve in either direction with a large enough effect, not every such curve was filed as active;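 further: kinase came from lysate of stimulated human HepG2 cells; signal reports phosphorylation of biotinylated GST-cJun 1-79 at Ser73 with 10 µM ATP; on the % scale 0 is the no-effect control and ±100 the full control effect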)
Summary of the method: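 qHTS titrations with 15 min compound pre-incubation before adding ATP (10 uM final). Read-out: AlphaScreen of Ser73-phosphorylated biotin-GST-cJun using HepG2 lysate JNK3 activated by IL-1β and TNFα.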

[7] = target: Guanine nucleotide-binding protein G(i) subunit alpha-1 (Homo sapiens) (UniProt P63096); test: qHTS Assay for Inhibitors of RGS12 GoLoco Motif Activity (Green Fluorophore) (AID 879);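 further: 0% = labeled peptide with Gαi1 and full inhibition = labeled peptide alone without protein; negative values mean loss of peptide binding seen as reduced polarization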
Summary of the method: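 A drop in FITC polarization marked displacement of the FITC-tagged RGS12 GoLoco peptide (10 nM) from Gαi1 (50 nM). Compounds were incubated 10 min at room temperature in Tris pH 7.5 buffer containing 150 mM NaCl, 0.1 mM GDP and 0.05% NP40; unlabeled peptide titration served as control.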

[8] = target: Cytochrome P450 3A4 (Homo sapiens) (UniProt P08684); test: qHTS Assay for Inhibitors and Substrates of Cytochrome P450 3A4 (AID 884); further: on the % scale 0 is the no-effect control and ±100 the full control effect; nearly all actives have a fitted effect of over 50% in size
Summary of the method: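 Luminescent readout of luciferin produced by CYP3A4 (20 nM) dealkylation of Luciferin-PPXE, 25 uM (its KM). NADPH-driven reaction ran 60 min at RT after 10 min compound preincubation; data scaled to 57 uM ketoconazole as 100% inhibition.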

[9] = qHTS Assay for Identification of Small Molecule Agonists for Hypoxia Response Element Signaling Pathway (AID 914; active means well fitted activation curve with a large enough effect in the signal ratio, with a control signal flat, not every such curve was filed as active; the % refers to the signal ratio; further: % of control where 0% means no effect); conditions: ME-180 (cervical carcinoma) HRE-bla reporter, beta-lactamase ratio, CoCl2, 17 h; activation: hits give high values
Summary of the method: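 Cells were plated overnight, pin-dosed with compound in a titration series, co-stimulated with EC50 CoCl2 and incubated 17 hours at 37 degrees Celsius. CCF4 substrate was then loaded, and AC50 values came from the 460nm/530nm ratio.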

[10] = qHTS Assay for Identification of Small Molecule Agonists for Thrombopoietin (TPO) Signaling Pathway (AID 917); further: on the % scale 0 is the no-effect control and ±100 the full control effect
Summary of the method: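 Ba/F3 (mouse) + hTPO receptor + GpIIb-promoter luciferase; IL-3 withdrawn overnight; compound + 26 pM TPO (EC50), 24 hrs, 37 C, 5% CO2; Steadylite luminescence, 10 min RT.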

[11] = target: Muscarinic acetylcholine receptor M1 (Rattus norvegicus) (UniProt P08482); test: qHTS Assay for Antagonists of Acetylcholine Muscarinic M1 Receptor: Measurement of IP-One Response (AID 944); further: nearly all actives have a fitted effect of over 75% in size
Summary of the method: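 Antagonist mode with rat M1 receptor transfected into CHO cells. Compound is added first for 10 min, carbachol at its EC80 follows for 30 min, and lysis reagents then allow TR-FRET detection of accumulated IP1.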

[12] = target: Pyruvate kinase (Leishmania mexicana) (UniProt Q27686); test: qHTS Validation Assay for Inhibitors of Leishmania Mexicana Pyruvate Kinase (AID 945);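 further: 0% = DMSO only neutral control wells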
Summary of the method: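 The enzyme is a highly purified E451W mutant of LmPYK used at 0.2 nM. It converts 0.5 mM PEP and 0.1 mM ADP over 1 h at room temperature; product ATP is quantified by luciferase luminescence relative to DMSO controls.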

[13] = target: Pyruvate kinase PKM (Homo sapiens) (UniProt P14618); test: qHTS Assay for Activators of Human Muscle Pyruvate Kinase (AID 954; active means well fitted curve in the direction sought with a large enough effect, not every such curve was filed as active;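 further: 0% = uninhibited enzyme and -100% = no enzyme or full thiadiazolimine inhibition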)
Summary of the method: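 Compound pinned into substrate mix (0.5 mM PEP, 0.1 mM ADP), then 0.1 nM PKM2 added; 1 h, RT. Stop/detection luciferase reagent added, luminescence read. Normalized to no-inhibition and no-enzyme or reference-inhibitor controls.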

[14] = target: Alpha-galactosidase A (Homo sapiens) (UniProt P06280); test: Counterscreen for Glucocerebrosidase Inhibitors: qHTS Assay for Human alpha-Galactosidase at pH 4.5 (AID 992); further: 0% is about no effect
Summary of the method: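 Steps: enzyme (2 nM final), then compound across 0.7 nM to 77 uM, then 80 uM fluorogenic galactopyranoside substrate; incubate 20 min at room temperature; quench at pH 10; measure fluorescence at 365/440 nm.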

[15] = target: alpha-glucosidase (Oryza sativa, rice) (UniProt Q653V4); test: Counterscreen for Glucocerebrosidase Inhibitors: qHTS Assay for Rice alpha-Glucosidase at pH 5.0 (AID 997);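 further: 0% = full activity with enzyme and -100% = basal without enzyme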
Summary of the method: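 Endpoint fluorogenic assay at pH 5.0: compounds (0.7 nM to 77 uM) titrated against 4 nM rice enzyme and 400 uM 4-MU-alpha-glucoside for 20 min at room temperature; NaOH/glycine stop, read ex 365/em 440 nm, Hill-fitted AC50.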

[16] = target: DNA repair nuclease/redox regulator APEX1 (Homo sapiens) (UniProt P27695); test: qHTS Validation Assay for Inhibitors of the Human Apurinic/apyrimidinic Endonuclease 1 (APE1) (AID 1705)
Summary of the method: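 Read-out: TAMRA fluorescence (525 nm ex, 598 nm em) from cleavage of a quenched THF abasic-site duplex, 50 nM final; activity taken as intensity change between third and first of three reads 60 s apart.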

[17] = Counterscreen for APE1 Inhibitors: Fluorescent Dye Displacement Validation Assay (AID 1707);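 further: plate controls were ThO with dsDNA and no compound for no effect and ThO without dsDNA for full effect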
Summary of the method: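 Reaction mixture of 250 nM Thiazole Orange and 50 nM double-stranded abasic-site DNA was dispensed, compounds were pin-transferred, and fluorescence was read at endpoint (480 nm ex, 540 nm em). Reduced fluorescence indicated dye displacement by DNA binding.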

[18] = qHTS for differential inhibitors of proliferation of Plasmodium falciparum line 7G8 (AID 1815);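 further: parasite growth measured after three days of incubation; plate controls were vehicle wells for no effect and reference inhibitor wells for full effect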
[19] = qHTS for differential inhibitors of proliferation of Plasmodium falciparum line GB4 (AID 1816); conditions: Potency: Plasmodium falciparum GB4 proliferation inhibition;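 further: parasite growth measured after 72 h incubation; 0% = vehicle DMSO and -100% = reference inhibitor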
[20] = qHTS for differential inhibitors of proliferation of Plasmodium falciparum line 3D7 (AID 1876);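 further: parasite growth measured after three days of culture; 0% = vehicle wells and -100% = reference inhibitor wells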
[21] = qHTS for differential inhibitors of proliferation of Plasmodium falciparum line D10 (AID 1877);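 further: parasites grown with compound for 72 h before DNA staining; plate controls were vehicle wells for no effect and reference inhibitor wells for full effect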
[22] = qHTS for differential inhibitors of proliferation of Plasmodium falciparum line Dd2 (AID 1882); conditions: Potency: Plasmodium falciparum Dd2 proliferation inhibition;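 further: plate controls were DMSO vehicle for no effect and 0.29 µM artemisinin for full effect; nearly all actives have a fitted effect of over 65% in size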
Summary of the method: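 SYBR Green DNA fluorescence (ex 485, em 535 nm) after overnight lysis quantifies parasite growth; compound exposure lasted 72 h at 37 C on infected red cells at 2.5% hematocrit, 0.3% parasitemia (final). Artemisinin 0.29 uM and vehicle wells define normalization.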

[23] = qHTS for differential inhibitors of proliferation of Plasmodium falciparum line W2 (AID 1883); conditions: Potency: Plasmodium falciparum W2 proliferation inhibition;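 further: parasites grown with compound for 72 h before lysis and staining; 0% = vehicle wells and -100% = control inhibitor wells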
[24] = qHTS for differential inhibitors of proliferation of Plasmodium falciparum line HB3 (AID 1886); conditions: Potency: Plasmodium falciparum HB3 proliferation inhibition;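 further: parasites grown with compound for 72 h before SYBR Green readout; plate controls were vehicle for no effect and reference inhibitor for full effect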
[25] = qHTS Assay for Modulators of Human Peripheral Myelin Protein 22 (PMP22) Expression/Activity (AID 1967; active means well fitted curve in the direction sought with a large enough effect in the signal ratio; the % refers to the signal ratio;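 further: 0% = untreated cells and 100% end not stated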)
Summary of the method: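 Mouse MSC80 Schwann line, Pmp22 promoter–CBG68 reporter, EF-alpha–CBR internal control. 24h compound exposure, 37 °C/5% CO2, DMEM + 10% FBS. Readout: corrected green/red luminescence ratio, normalized to untreated cells; concentration-response curves fitted and classified.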

[26] = target: Ferritin light chain (Equus caballus) (UniProt P02791); test: qHTS Validation Assay for Identification of Novel General Anesthetics (AID 2323); further: on the % scale 0 is the no-effect control and ±100 the full control effect
Summary of the method: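 10 uM horse-spleen apoferritin + 1-AMA (50% saturated, PBS); cpd pin-transferred, 10 min RT. Ex 380/Em 535 nm endpoint. Activity normalized between free 1-AMA and 1-AMA/apoferritin; 4-parameter Hill fit of concentration-response.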

[27] = target: ATP-dependent DNA helicase Q1 (Homo sapiens) (UniProt P46063); test: qHTS Validation Assay for Inhibitors of RecQ-Like Dna Helicase 1 (RECQ1) (AID 2353);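 further: plate controls were DMSO vehicle for no effect and enzyme-free control for full effect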
Summary of the method: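 RECQ1T1 50 nM; forked duplex (20 bp + 30-nt ss tails) 200 nM, ATP 2 mM final; pH 8.0, 2 mM MgCl2, 2.5 ug/ml poly(dI-dC); 15 min compound preincubation; discontinuous kinetic read over 2 h at RT.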

[28] = target: RecQ-like DNA helicase BLM (Homo sapiens) (UniProt P54132); test: qHTS Validation Assay for Inhibitors of Bloom's syndrome helicase (BLM) (AID 2364);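 further: plate controls were DMSO vehicle for no effect and enzyme-free control for full effect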
Summary of the method: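 Forked 20-bp duplex substrate (200 nM, TAMRA/BHQ-2) plus 2 mM ATP added after 15 min compound preincubation with 50 nM enzyme, pH 8.0, poly(dI-dC) 2.5 ug/ml. Strand separation followed by fluorescence (525/598 nm) over 2 h, normalized to enzyme-free and DMSO controls.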

[29] = Validation screen for small molecules that induce DNA re-replication in MCF 10A normal breast cells (AID 463097); further: 0% is about no effect; nearly all actives have a fitted effect of over 60% in size
Summary of the method: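 250 MCF 10A cells/well; compound pin-transferred; 48 hr, 37 C, 5% CO2; Hoechst 40 min; imaged 405/500-530 nm. Hits = more high-intensity nuclei.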

[30] = Quantitative high throughput screen for delayed death inhibitors of the malarial parasite plastid, 96 hour incubation (AID 488745);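 further: luciferase-expressing P. falciparum in erythrocytes at 2% hematocrit and 0.1% parasitemia; on the % scale 0 is the no-effect control and ±100 the full control effect; nearly all actives have a fitted effect of over 70% in size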
Summary of the method: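 Readout is firefly luciferase luminescence from an integrated reporter in P. falciparum; lower signal marks inhibited growth. Cultures at 2% hematocrit and 0.1% parasitemia were treated with compound across two generations (96 h, 37 C, 5% CO2).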

[31] = Quantitative high throughput screen for delayed death inhibitors of the malarial parasite plastid, 48 hour incubation (AID 488752); further: on the % scale 0 is the no-effect control and ±100 the full control effect; nearly all actives have a fitted effect of over 65% in size
Summary of the method: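 First, compound was pinned into RPMI 1640 medium containing 0.5% Albumax. Next, reporter-parasite-infected erythrocytes were added to 2% hematocrit and 0.1% parasitemia. After 48 h at 37 C under 5% CO2, luciferase detection reagent was added and luminescence read.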

[32] = target: Transient receptor potential cation channel subfamily V member 1 (Homo sapiens) (UniProt Q8NER1); test: HTS Assay for Compounds that Act as Enhancers of the Vanilloid Receptor 1 (AID 488979); further: 0% is about no effect
Summary of the method: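 Calcium influx kinetics via Fluo-8 (480/520 nm) in TRPV1-expressing cells, 2000/well cultured overnight at 35.5C. Compound-alone read 3 min (agonist phase), followed by EC20 capsaicin challenge for 2 min (enhancer phase).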

[33] = target: Thyrotropin receptor (Homo sapiens) (UniProt P16473); test: qHTS Assay for Antagonists of the Thyroid Stimulating Hormone Receptor (AID 488980); further: 0% is about no effect
Summary of the method: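 TSHR-HEK293 cells; 70 uM RO 20-1724 PDE inhibitor; compound + EC80 TSH (4 nM final); anti-cAMP cryptate antibody/cAMP-d2 in lysis buffer, 30 min RT; HTRF 665/620 nm read.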

[34] = target: Thyrotropin-releasing hormone receptor (Homo sapiens) (UniProt P34981); test: qHTS for Small Molecule Agonists and Allosteric Enhancers of Human TRH Receptor: Validation Screen for Agonists (AID 493127;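 active means calcium activation more than 3 SD above the typical response in the agonist read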;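 further: intracellular calcium rise by fluo-8 fluorescence before TRH EC20 addition; 0% is about no effect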); conditions: TRH receptor agonist cell assay; at 2 µM; hits give high values
Summary of the method: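 Compounds are added by online pintool to dye-loaded TRHR cells while fluorescence is recorded every second. A rise in calcium signal during the agonist read marks activation; a later 10 nM TRH addition (EC20) serves the separate enhancer mode.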

[35] = target: Galactokinase (Homo sapiens) (UniProt P51570); test: qHTS Validation Assay for Inhibitors of Human Galactokinase (GALK) (AID 493189); further: 0% is about no effect
Summary of the method: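 Luminescence from leftover ATP (Kinase-Glo Plus, 10 min) served as read-out after a 1 h room-temperature reaction of 5 nM GALK, 100 uM galactose and 35 uM ATP at pH8.0.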

[36] = Validation screen for small molecules that induce DNA re-replication in SW480 colon adenocarcinoma cells (AID 504364); further: 0% is about no effect
Summary of the method: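 Image-based qHTS: compounds were incubated with SW480 cells for 48 hr, nuclei stained with Hoechst, and per-nucleus fluorescence intensity scanned to flag cells with excess DNA content.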

Sequence of Glucocorticoid receptor (Homo sapiens) (P04150 whole entry, looked up, the tested form may be a part): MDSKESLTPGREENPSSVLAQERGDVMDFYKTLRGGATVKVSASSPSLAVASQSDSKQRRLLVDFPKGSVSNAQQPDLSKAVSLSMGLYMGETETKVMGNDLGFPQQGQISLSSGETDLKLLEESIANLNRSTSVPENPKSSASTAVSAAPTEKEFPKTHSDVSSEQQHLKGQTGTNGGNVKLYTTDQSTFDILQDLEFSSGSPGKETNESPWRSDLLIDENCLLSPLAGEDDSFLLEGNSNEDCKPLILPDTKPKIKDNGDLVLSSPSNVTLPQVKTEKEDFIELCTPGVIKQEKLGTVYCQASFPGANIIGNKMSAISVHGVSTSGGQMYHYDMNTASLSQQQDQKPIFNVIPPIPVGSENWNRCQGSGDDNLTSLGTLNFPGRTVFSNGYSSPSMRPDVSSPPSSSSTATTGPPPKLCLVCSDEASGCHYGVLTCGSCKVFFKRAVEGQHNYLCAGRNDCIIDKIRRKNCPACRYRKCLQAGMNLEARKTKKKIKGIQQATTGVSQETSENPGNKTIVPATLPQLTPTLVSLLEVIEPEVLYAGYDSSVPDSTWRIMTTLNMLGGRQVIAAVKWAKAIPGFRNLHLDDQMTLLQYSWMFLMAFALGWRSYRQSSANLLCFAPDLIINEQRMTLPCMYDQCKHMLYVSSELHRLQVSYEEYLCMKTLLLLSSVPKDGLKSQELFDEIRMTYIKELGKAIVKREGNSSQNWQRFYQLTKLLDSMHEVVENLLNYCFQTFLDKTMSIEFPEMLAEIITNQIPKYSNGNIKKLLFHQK
Sequence of Thyrotropin-releasing hormone receptor (Homo sapiens) (P34981 whole entry, looked up): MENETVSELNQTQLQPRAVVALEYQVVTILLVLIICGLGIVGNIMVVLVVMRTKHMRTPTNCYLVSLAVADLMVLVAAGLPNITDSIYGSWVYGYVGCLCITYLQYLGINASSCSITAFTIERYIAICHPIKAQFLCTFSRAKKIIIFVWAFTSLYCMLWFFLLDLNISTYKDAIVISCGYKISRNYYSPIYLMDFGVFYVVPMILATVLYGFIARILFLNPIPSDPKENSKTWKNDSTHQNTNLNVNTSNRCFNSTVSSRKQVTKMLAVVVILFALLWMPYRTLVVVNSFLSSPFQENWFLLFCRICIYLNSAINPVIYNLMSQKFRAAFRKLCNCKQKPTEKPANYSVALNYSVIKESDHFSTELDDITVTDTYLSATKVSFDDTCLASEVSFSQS
Sequence of Thyrotropin receptor (Homo sapiens) (P16473 whole entry, looked up): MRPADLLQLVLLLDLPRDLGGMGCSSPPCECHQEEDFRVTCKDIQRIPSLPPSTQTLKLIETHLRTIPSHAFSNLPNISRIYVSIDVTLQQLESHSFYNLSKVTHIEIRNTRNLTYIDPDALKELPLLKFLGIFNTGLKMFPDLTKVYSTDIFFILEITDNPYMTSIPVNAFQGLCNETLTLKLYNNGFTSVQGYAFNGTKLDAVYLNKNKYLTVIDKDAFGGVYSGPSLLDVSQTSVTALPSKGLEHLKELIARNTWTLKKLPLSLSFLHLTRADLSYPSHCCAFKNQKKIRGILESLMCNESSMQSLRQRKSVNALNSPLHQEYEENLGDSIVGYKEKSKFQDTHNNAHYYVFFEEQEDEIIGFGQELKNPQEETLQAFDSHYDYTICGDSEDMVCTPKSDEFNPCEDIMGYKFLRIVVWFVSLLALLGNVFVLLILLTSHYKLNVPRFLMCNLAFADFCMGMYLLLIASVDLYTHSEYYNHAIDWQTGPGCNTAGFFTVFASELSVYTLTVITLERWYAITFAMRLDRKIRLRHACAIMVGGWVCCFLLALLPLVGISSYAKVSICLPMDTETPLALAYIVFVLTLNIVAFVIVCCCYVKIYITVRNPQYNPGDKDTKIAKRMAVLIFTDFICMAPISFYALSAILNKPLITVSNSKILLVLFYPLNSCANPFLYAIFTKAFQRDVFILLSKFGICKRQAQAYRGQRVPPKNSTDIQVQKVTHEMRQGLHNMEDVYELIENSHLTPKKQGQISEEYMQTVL
Sequence of ATP-dependent DNA helicase Q1 (Homo sapiens) (P46063 whole entry, looked up): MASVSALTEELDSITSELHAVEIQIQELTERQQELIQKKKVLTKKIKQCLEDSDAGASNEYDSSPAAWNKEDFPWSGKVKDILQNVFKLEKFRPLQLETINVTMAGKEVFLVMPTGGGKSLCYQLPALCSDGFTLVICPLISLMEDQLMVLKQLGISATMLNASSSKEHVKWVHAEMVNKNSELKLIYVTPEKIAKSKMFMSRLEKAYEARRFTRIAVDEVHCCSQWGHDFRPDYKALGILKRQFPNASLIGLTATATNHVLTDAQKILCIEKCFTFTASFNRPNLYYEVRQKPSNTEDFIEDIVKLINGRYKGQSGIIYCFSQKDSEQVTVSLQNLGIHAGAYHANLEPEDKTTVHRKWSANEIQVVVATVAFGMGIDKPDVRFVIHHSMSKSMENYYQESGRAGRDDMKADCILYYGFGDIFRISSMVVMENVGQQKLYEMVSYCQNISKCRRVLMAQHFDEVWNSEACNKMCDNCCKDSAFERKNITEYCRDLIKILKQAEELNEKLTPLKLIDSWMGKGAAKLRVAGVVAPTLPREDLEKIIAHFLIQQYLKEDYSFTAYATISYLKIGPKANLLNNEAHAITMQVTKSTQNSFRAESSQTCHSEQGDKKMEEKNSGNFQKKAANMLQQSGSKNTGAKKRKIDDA
Sequence of Muscarinic acetylcholine receptor M1 (Rattus norvegicus) (P08482 whole entry, looked up): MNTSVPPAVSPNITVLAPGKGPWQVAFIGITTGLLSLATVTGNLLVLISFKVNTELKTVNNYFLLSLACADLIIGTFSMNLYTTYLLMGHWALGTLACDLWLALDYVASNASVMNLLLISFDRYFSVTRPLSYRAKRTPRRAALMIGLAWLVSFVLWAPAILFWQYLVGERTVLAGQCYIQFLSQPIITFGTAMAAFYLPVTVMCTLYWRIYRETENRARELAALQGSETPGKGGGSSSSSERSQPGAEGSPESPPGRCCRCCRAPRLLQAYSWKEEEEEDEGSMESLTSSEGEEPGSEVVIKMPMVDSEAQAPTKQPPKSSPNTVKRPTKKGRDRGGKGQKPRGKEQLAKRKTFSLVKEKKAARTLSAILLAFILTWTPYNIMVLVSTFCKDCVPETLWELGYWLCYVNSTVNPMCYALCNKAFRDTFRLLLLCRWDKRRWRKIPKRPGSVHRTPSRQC
Sequence of Transient receptor potential cation channel subfamily V member 1 (Homo sapiens) (Q8NER1 whole entry, looked up): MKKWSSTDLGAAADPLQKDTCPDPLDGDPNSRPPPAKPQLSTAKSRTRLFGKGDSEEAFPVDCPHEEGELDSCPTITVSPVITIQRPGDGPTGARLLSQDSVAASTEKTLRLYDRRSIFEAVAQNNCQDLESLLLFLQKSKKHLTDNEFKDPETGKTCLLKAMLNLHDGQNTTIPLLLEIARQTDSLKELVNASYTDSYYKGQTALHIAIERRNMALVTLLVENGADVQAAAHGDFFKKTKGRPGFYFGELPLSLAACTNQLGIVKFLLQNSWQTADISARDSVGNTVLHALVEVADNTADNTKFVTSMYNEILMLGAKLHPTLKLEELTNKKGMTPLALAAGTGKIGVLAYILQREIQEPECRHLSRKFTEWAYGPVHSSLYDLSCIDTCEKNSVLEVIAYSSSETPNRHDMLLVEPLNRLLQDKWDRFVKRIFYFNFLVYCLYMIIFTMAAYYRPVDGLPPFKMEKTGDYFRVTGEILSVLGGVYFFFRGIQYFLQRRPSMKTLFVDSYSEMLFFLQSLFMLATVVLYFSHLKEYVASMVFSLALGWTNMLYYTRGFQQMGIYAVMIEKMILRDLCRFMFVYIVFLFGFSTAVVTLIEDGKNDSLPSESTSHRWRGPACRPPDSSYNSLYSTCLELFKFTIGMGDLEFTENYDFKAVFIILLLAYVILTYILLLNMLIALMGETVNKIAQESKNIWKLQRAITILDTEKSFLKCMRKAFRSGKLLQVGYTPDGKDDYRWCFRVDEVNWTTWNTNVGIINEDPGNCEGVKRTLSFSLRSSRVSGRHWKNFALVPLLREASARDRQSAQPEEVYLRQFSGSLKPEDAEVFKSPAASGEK
Sequence of Ferritin light chain (Equus caballus) (P02791 2-175 limits assumed): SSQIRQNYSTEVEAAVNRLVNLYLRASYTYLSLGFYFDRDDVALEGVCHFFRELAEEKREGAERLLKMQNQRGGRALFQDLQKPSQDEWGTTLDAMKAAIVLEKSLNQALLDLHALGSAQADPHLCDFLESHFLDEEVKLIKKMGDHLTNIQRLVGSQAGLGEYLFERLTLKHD
Sequence of Galactokinase (Homo sapiens) (P51570 whole entry, looked up): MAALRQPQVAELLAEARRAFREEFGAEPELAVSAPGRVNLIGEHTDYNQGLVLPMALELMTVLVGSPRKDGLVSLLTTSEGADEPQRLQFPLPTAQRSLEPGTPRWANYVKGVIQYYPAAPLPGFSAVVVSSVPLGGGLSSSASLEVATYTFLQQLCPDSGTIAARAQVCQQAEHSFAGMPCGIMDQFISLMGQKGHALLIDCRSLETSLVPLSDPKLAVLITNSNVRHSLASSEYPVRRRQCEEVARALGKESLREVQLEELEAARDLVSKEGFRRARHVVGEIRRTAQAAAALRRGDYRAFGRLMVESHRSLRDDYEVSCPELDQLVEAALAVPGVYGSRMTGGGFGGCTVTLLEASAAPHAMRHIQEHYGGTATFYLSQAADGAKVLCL
Sequence of Cytochrome P450 3A4 (Homo sapiens) (P08684 whole entry, looked up): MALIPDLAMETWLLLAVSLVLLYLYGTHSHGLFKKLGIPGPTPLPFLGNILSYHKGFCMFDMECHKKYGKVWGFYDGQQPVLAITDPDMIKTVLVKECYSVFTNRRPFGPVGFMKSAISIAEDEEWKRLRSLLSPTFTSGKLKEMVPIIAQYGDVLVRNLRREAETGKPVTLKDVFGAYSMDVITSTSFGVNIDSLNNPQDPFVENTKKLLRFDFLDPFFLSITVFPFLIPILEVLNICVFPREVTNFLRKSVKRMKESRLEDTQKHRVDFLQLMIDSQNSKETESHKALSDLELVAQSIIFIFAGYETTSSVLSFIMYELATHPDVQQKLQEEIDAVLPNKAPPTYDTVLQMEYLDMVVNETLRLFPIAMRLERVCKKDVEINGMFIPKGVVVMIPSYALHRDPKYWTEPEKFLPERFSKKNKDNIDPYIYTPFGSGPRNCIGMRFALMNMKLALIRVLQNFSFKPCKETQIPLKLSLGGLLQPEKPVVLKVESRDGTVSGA

O=S(=O)(O)C1CCNCC1
inactive: activity change, negative = inhibition [1] 5.14% [at 38 µM] | Potency [2] | outcome [3] | Potency [4] > 46 µM | Potency [5] > 46 µM | Potency [6] | Potency [7] | Potency [8] | activation [9] 1.41% | outcome [10] | Potency [11] | outcome [12] | outcome [13] | outcome [14] | outcome [15] | Potency [16] | outcome [17] | Potency [18] | Potency [19] | Potency [20] | Potency [21] | Potency [22] | Potency [23] | Potency [24] | outcome [25] | outcome [26] | outcome [27] | Potency [28] | Potency [29] | Potency [30] | Potency [31] | outcome [32] | outcome [33] | activation [34] 0.125% | outcome [35] | Potency [36]
